Where “and” joins values, the source holds several entries; their conditions need not be identical. Identical values can stand only once. About 83,000 compounds went through this panel and 20% of them were active in at least one assay; those are over-represented in the sample as a whole.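 Growth was measured after 48 h exposure to one concentration of compound in 96-well plates. Values under 10 count as active.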 Calls of active or inactive are those of the source.
system: MDA-MB-468 breast; experiment: NCI-60 one-dose screen, 48 h (100 = growth as untreated, 0 = no growth, -100 = all killed); settings: 10 µM unless noted

SMILES | growth
c1ccc2nc(N3CCOCC3)c(N3CCCCC3)nc2c1 | 94% (inactive)
NC(=O)c1nc2c([nH]c1=O)CCCC2 | 95% (inactive)
CNc1ccc(Cl)cc1S(=O)(=O)c1ccccc1[N+](=O)[O-] | 72.7% (inactive)
CC/C=C\C[C@H]1C/C=C2/C(=O)C(Cl)=C[C@@H]2C/C=C\CCCC(=O)O1 | -69.2% (active)
O=C(Nc1ccccc1O)c1ccccc1Nc1ccnc(C(F)(F)F)c1 | 116% (inactive)
CCN(CC)CCCC(C)N=c1cc(Nc2cc(=NC(C)CCCN(CC)CC)c3cc(OC)ccc3o2)oc2ccc(OC)cc12 (configuration not stated) | -76.8% (active)
Cc1cc(C)c(O)c(CNCCCCCCNCc2cc(C)cc(C)c2O)c1 | -72.2% (active)
C=Cc1cnc(Nc2ccc(OC)cc2)nc1NCCCNC(=O)C1CCC1 | 46.4% (inactive)
O=C1C(c2ccccc2)=C(N2CCc3ccccc32)OC1(Cl)Cl | 78.4% (inactive)
CC(C)(C)c1cc(C[P+](c2ccc(Cl)cc2)(c2ccc(Cl)cc2)c2ccc(Cl)cc2)cc(C(C)(C)C)c1O | 6.75% (active)
CC(C)c1cc(CNc2nc(Nc3cc(C4CC4)[nH]n3)cc(N3CCN(C)CC3)n2)on1 | -34.8% (active)
O=S(=O)(Nc1ccc(F)cc1)c1ccc(-c2cnc(C3CC3)o2)cc1 | 4.54% (active)
Fc1ccc2[nH]cc(-c3nc(-c4c[nH]c5c(Cl)nccc45)cs3)c2c1 | 9.87% (active)
CNC(=O)c1cccc(-c2ccc3c(N4CCOC[C@@H]4C)nc(N4CCOC[C@@H]4C)nc3n2)c1 | -30.7% (active) and -22.8% (active)
COc1ccc(C2NC(=O)Nc3ccccc32)c(OC)c1 (configuration not stated) | 103% (inactive)
CCNc1nc(C(F)(F)F)nc2c1sc(=S)n2-c1ccccc1 | 81.6% (inactive)
Cc1cccc(NC(=O)CSc2nc3ccccc3[nH]2)c1 | 104% (inactive)
CN(Cc1cnc2nc(N)nc(N)c2n1)c1ccc(C(=O)NC(CCC(=O)O)C(=O)O)cc1Br (configuration not stated) | 42.4% (inactive)
C=C(C=O)[C@@H]1CC[C@]2(COC(C)=O)CC[C@]3(C)C(CC[C@@H]4[C@@]5(C)CC[C@H](OC(C)=O)C(C)(C)[C@@H]5CC[C@]43C)[C@@H]12 (some centres not stated) | 5.16% (active)

SMILES | growth
Oc1cc(O)c2c(=S)cc(-c3ccc(Cl)cc3)oc2c1 | -6.34% (active)
COc1ccc(-c2cn[nH]c2-c2ccc(OC)c(O)c2)cc1 | 47.1% (inactive)
CCNCCNc1cc(C2CCCCC2)c(C#N)c2nc3ccccc3n12 | -45.3% (active)
NS(=O)(=O)c1ccc(-n2nc(-c3ccc(Cl)cc3)c3ccccc3c2=O)cc1 | 104% (inactive)
CC[C@]12C=CCN3CC[C@@]4(c5ccc(OC)cc5N(C)[C@H]4[C@@](O)(C(=O)OC)[C@@H]1OC(=O)CCC(=O)N[C@H](Cc1c[nH]c4ccccc14)C(=O)OC)[C@@H]32 | -42.6% [100 µM] (active)
Cn1cc(-c2cc3ncnc(Nc4ccc(CC(=O)Nc5cc(C(C)(C)C)nn5C)cc4)c3s2)cn1 | 33.8% (inactive)
O=C(O)CCCCc1ccc([N+](=O)[O-])cc1 | 107% (inactive) and 115% (inactive)
Nc1nc(=S)c2ncn(C3OC(CO)C(O)C3O)c2[nH]1 (configuration not stated) | 114% (inactive) and -12.1% (active)
C/C=C(\C)C(C(=O)NC1CCCCC1)N(C(=O)C1CCc2cc(F)ccc2O1)c1ccc(Cl)cc1 (configuration not stated) | 97% (inactive)
Nc1c(C(=O)Nc2ccnc3ccccc23)sc2nc3c(cc12)CN(Cc1ccccc1)CC3 | 44% (inactive)
COc1ccc([C@@H]2[C@@H](O)C(=O)N2c2cc(OC)c(OC)c(OC)c2)cc1Cl | 22.8% (inactive)
COc1cc(N)c2ncccc2c1Cl | 103% (inactive)
COc1cc(/C=C/c2cc(O)c3cc(C(C)=O)c(=O)oc3c2)cc2c1O[C@]1(C)CC[C@@H](O)C(C)(C)[C@H]1C2 | 65% (inactive)
COc1ccccc1NS(=O)(=O)c1cccc(C(=O)Nc2ccc(Br)cc2)c1 | 3.03% (active)
COC(=O)/C=C1\SC(=Nc2ccc(F)cc2)N(CCc2c[nH]c3ccccc23)C1=O | 125% (inactive)
COc1ccc(-c2c(N)n[nH]c2-c2cc(OC)c(OC)c(OC)c2)cc1 | -0.0987% (active)
CCN(Cc1ccc(CN(CC)C(=O)C(Br)Br)cc1)C(=O)C(Br)Br | 17.6% (inactive)
Nc1n[nH]c2ccc([C@@H]3Nc4ccc5cn[nH]c5c4[C@H]4C5CCC(C5)[C@@H]34)cc12 (some centres not stated) | -6.84% (active)

Source: PubChem BioAssay (NCI)
